Rows were chosen to be rich in hits. Some 9.2% of all compounds tested hit in one or more screens of this group.
SMN2 splice up – enhancers of SMN2 splice variant expression. HEK293 SMN2-luciferase splicing reporter, luminescence, 30-36 h. Potency, µM (doses to about 46.1 µM), without a hit: at the highest dose activity change, positive = activation, most hits filed as activators. hit rate 2.8% among 210,000; also: % of control where 0% means no effect; nearly all actives have a fitted effect of over 55% in size
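HEK293 cells carry an SMN2 minigene-luciferase reporter in which exon 7 inclusion puts luciferase in frame. Cells were seeded at 2000 cells/well, attached for 10-12 hours, then exposed to compounds for 30-36 hours at 37C before ONE-Glo luminescence.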
ELG1 genotox – inducers of genotoxicity in HEK293T ELG1-luciferase cells | hit rate 1.3% among 330,000 | HEK293T ELG1-luciferase reporter, luminescence, 16 h | AID 504466 | Potency, µM (top dose mostly 46 µM), inactives show top-dose activity change, positive = activation, hits mostly activators; also: % of control where 0% means no effect; nearly all actives have a fitted effect of over 60% in size
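HEK293T cells expressing luciferase-tagged ELG1 were treated with compound or DMSO for 16 hr at 37°C. Luciferase activity was then read after 30 min with ONE-Glo at room temperature; rising signal flags genetic stress.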
ELG1 repair inh – ELG1-dependent DNA repair inhibition. hit rate 2.3% among 330,000. HEK293T ELG1-luciferase reporter, luminescence, 16 h; DNA damage induced by 5-fluorouridine. AID 504467. Potency, µM (top dose mostly 46.1 µM), for the others: at the top dose activity change, negative = inhibition, hits mostly inhibitors; also: % is scaled to controls: 0 for no effect and ±100 for the full control effect; nearly all actives have a fitted effect of over 55% in size
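Overnight (16 hr) co-exposure of 2,000 cells/well to 5-fluorouridine and compound at 37 °C preceded detection. Luciferase was quantified via ONE-Glo luminescence; loss of signal denotes inhibition.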
FLuc modulator – firefly luciferase modulation, counter-screen for miR-21 project; hit rate 6.9% among 360,000; AID 588342; purified FLuc, Km substrates, luminescence inhibition; Potency, µM (doses to about 57.5 µM), inactives show at the highest dose activity change, negative = inhibition, usual class: inhibitors;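 also: plate controls were vehicle for no effect and reference inhibitor for full effect; nearly all actives have a fitted effect of over 55% in size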
Target sequence (P08659 whole entry, looked up): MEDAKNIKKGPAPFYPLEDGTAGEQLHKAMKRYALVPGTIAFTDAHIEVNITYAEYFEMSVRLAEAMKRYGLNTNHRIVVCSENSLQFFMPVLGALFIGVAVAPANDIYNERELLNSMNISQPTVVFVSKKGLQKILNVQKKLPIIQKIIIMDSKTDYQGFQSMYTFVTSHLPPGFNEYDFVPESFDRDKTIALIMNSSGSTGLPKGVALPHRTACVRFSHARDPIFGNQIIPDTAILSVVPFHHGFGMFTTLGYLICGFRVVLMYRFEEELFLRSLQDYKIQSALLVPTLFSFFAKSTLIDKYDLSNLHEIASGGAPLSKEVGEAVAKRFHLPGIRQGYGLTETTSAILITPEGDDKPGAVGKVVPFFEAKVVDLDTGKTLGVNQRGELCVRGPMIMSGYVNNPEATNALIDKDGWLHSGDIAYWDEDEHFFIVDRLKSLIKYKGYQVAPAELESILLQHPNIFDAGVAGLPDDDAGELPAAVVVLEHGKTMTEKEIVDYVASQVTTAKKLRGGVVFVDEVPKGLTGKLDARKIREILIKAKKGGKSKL
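Purified P. pyralis luciferase (10nM final) with 10uM D-luciferin and 10uM ATP (Km levels) in 50mM Tris acetate pH 7.5, 10mM Mg acetate, 0.01% Tween-20, 0.05% BSA; qHTS 6-point titration, ~60 µM downward; luminescence read.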
NPC1 prom act – activators of NPC1 promoter. Huh7 NPC1 promoter luciferase reporter, 24 h. Potency, µM (top dose mostly 9.22 µM), for the others: top-dose activation, most hits filed as activators. hit rate 2.4% among 320,000; also: % of control where 0% means no effect; nearly all actives have a fitted effect of over 60% in size
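Quantitative HTS used a cell-based reporter: Huh7 cells stably bearing the NPC1 promoter upstream of luciferase were treated with compounds for 24 h, and promoter activation was read as luminescence.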
Rab9 prom act – activates the Rab9 promoter; Huh7 Rab9 promoter-luciferase reporter, luminescence, 24 h; Potency, µM (highest dose often 9.22 µM), for the others: at the top dose activation, negative = inhibition, usual class: activators; hit rate 2.8% among 320,000; AID 485297; also: % of control where 0% means no effect; nearly all actives have a fitted effect of over 60% in size
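Rab9 promoter-driven luciferase in stably transfected Huh7 cells; 1500 cells/well rested 2 h, exposed to compound in DMSO for 24 h at 37 °C, 5% CO2. Luminescence read 10 min after adding luciferase reagent at ambient temperature.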
Starred values were filed as active, the others as inactive; ? = inconclusive; · = not tested or not shown; [ ] = remark or other dose. Calls follow the shape of the dose curve; as a rule, active = well fitted curve in the direction sought with a large enough effect; inconclusive = small, poorly fitted or top-dose-only effect, or another doubt; inactive = no such curve, though single readings can be large; an effect the other way counts as inactive or inconclusive. Potency is read from the fitted curve at half-maximal effect.

SMILES | SMN2 splice up | ELG1 genotox | ELG1 repair inh | FLuc modulator | NPC1 prom act | Rab9 prom act
CC(/C=C1\SC(=S)N(CCC(=O)Nc2ccccc2O)C1=O)=C\c1ccccc1 | · | -2.0% | -2.2% | 2.4% | 5.6% | 7.2%
Cc1ccc(-c2cc(C(=O)Nc3ccc(S(=O)(=O)Nc4ncccn4)cc3)c3ccccc3n2)cc1 | 16.6% | 10.3% | ? | 6.75µM* | -0.7% | -5.8%
Cn1ncc2c(Nc3ccc(Cl)c(Cl)c3)ncnc21 | · | 2.3%[9.26 µM] | ? | ? | 7.0% | 14.0%
COC(=O)c1ccccc1NC(=O)c1cn(-c2ccc(C)c(C)c2)c(=O)c2ccccc12 | -21.8% | -8.5% | 9.2µM* | 3.1% | -3.2% | -8.8%
Oc1c(Cl)cc(CN2CCOCC2)c2cccnc12 | · | -6.0% | ? | · | -33.5% | -36.0%
CCOC(=O)CC(Nc1nc(N2CCOCC2)nc(N2CCOCC2)n1)c1ccccc1Cl (configuration not stated) | -21.7% | -3.5% | 9.2µM* | 1.2% | -6.5% | -6.3%
COc1ccc(NC(=O)C(NC(=O)/C=C\c2ccc3c(c2)OCO3)c2ccccc2)cc1 (configuration not stated) | 2µM* | · | · | -0.5% | · | ·
O=C(CCn1c(=S)[nH]c2cc3c(cc2c1=O)OCO3)N1CCc2ccccc2C1 | 3.1% | -7.0% | -16.1% | -0.3% | 1.1% | 2.3%
CCn1c(-c2cc(-c3cccc(OC)c3)nc3ccccc23)n[nH]c1=S | 2.2% | 2.8% | -5.0% | 23.9µM* | -2.0% | -1.5%
COCCN(CCOC)C(=O)COC(=O)c1cc([N+](=O)[O-])ccc1Cl | · | 0.0% | 5.4% | -0.6% | -0.1% | -1.6%
O=c1c2sc3ccccc3c2[nH]c(=S)n1CCN1CCOCC1 | 9.0% | 4.6% | ? | ? | -0.9% | -1.5%
COc1ccc(/C=N/OCC(=O)N2CCCC2)c(OC)c1 | 15.7% | 6.6% | ? | 4.6% | -3.7% | -5.8%
COc1cc(C(=O)NC(=S)NNC(=O)c2ccc3c(c2)OCO3)cc(OC)c1OC | · | -1.5% | 16.4µM* | 3.6% | -2.1% | -0.5%
CCOc1ccc(NC(=O)CN(C)C(=O)c2ccccc2OCc2cccc(C)c2)cc1OCC | · | -1.4% | 10.3µM* | 10.4% | -8.9% | 0.7%
CC(=O)c1cccc(NC(=O)CSC(=O)c2ccccc2)c1 | 17.1% | 1.2% | 11.2% | 16.9µM* | 3.2% | 10.6%
Cc1c(Cl)cccc1NC(=O)CSc1ncc(S(=O)(=O)c2ccc(C(C)C)cc2)c(=O)[nH]1 | -4.6% | · | · | 7.57µM* | · | ·
O=C(CSc1nnc(-c2ccncc2)n1-c1ccccc1)Nc1ccc(F)cc1 | · | · | · | -1.2% | · | ·
Cc1cc(C)n2nc(SCC(=O)N3CCN(c4ccccc4)CC3)nc2n1 | · | -1.2% | -11.5% | · | · | ·
NC(=O)c1ccc(NC(=O)c2cnc3ccccc3n2)cc1 | · | ? | ? | ? | ? | 2.51µM*
COc1cc(OC)c(C(=O)O/N=C(\N)c2ccc(C)cc2)cc1OC | · | -0.5% | 19.5% | ? | -2.4% | 3.3%
Fc1ccc2c(c1)[C@H]1OCC[C@H]1[C@@H](c1ccco1)N2 | -22.3% | 0.7% | 8.3% | -0.9% | -2.1% | 1.5%
CCNC(=O)c1c(O)c2c([nH]c1=O)CCCC2 | · | 2.6% | 25.8% | -9.5% | 1.8% | 14.9%
Cc1ccc([N+](=O)[O-])cc1N=Cc1ccc(Br)s1 | ? | 9.4% | ? | 13.5µM* | ? | -1.4%
COc1ccc2cc(C(=O)/C=C/c3cc(OC)c(OC)c(OC)c3)ccc2c1 | · | -5.4% | -16.3% | 21.3µM* | 0.5% | -4.2%
COc1ccc(/C=C2\COc3ccccc3C2=O)cc1OC | -10.8% | -14.4% | ? | 13.5µM* | 0.3% | 0.4%
SMILES | SMN2 splice up | ELG1 genotox | ELG1 repair inh | FLuc modulator | NPC1 prom act | Rab9 prom act
COc1cccc(C(=O)Nc2ccc(S(=O)(=O)Nc3onc(C)c3C)cc2)c1 | -5.1% | 1.0% | ? | ? | 7.9% | 3.6%
CN(C)c1ccc(/C=N/NC(=O)C2CC2c2ccccc2)cc1 (configuration not stated) | · | 5.1% | 3.1% | ? | -7.5% | 0.6%
O=C(Nc1cnc2ccccn2c1=O)c1ccc(F)cc1 | 11.2µM* | 18.8% | ? | 16.9µM* | 2.51µM* | 3.16µM*
Cc1nc2ccccn2c1CN(C)C(=O)C1CCC(=O)N(Cc2cccc(F)c2)C1 (configuration not stated) | · | -0.5% | -5.3% | 1.8% | -5.4% | -1.1%
C=CCSc1ncnc2c1oc1nc3c(cc12)COC(C)(C)C3 | · | ? | 0.0% | 13.5µM* | ? | ?
Cn1c(N)c(C(=O)CCl)c(=O)n(Cc2ccccc2)c1=O | -34.3% | 2.0% | 20.6µM* | 4.1% | -5.6% | -44.5%
CCOC(=O)c1sc(NC(=S)NC(=O)C2CC2)cc1C | · | ? | ? | 1.6% | -0.1% | -5.0%
COc1cc(C2Nc3ccc4ncccc4c3C3=C2C(=O)CCC3)cc(OC)c1O (configuration not stated) | 10µM* | ? | 15.6% | -0.7% | -12.9% | -19.6%
Cc1ccnc(NC(=S)NC(=O)c2ccco2)c1 | 87.8% | ? | ? | 12µM* | 2µM* | 2µM*
CCOC(=O)c1c(-c2ccccc2)csc1NC(=O)c1cc(-c2ccc(F)cc2)on1 | 3.5% | · | · | 2.8% | · | ·
COc1ccc(OCc2cc(C(=O)N3CCOCC3)no2)c(Cl)c1 | · | 18.3µM* | ? | 6.75µM* | 1.58µM* | 1.41µM*
CCCn1c(N)c(N(CCOC)C(=O)c2ccc(Cl)c([N+](=O)[O-])c2)c(=O)[nH]c1=O | · | -0.9% | 10.9% | -1.2% | -0.3% | -2.7%
Cc1noc(C)c1COc1ccccc1C(=O)N1CCN(S(=O)(=O)c2ccccc2F)CC1 | · | 23.1µM* | ? | 3.8% | 0.6% | -4.8%
Cc1cccc(C(=O)Nc2cccc(OCc3cc(=O)n4ccccc4n3)c2)c1 | · | · | · | 4.4% | · | ·
COc1ccccc1OCC(=O)Nc1cccc(-c2nnc(-c3ccco3)o2)c1 | 17.8µM* | -7.1% | ? | 12µM* | 28.7% | 15.2%
Cc1ccnc(NS(=O)(=O)c2ccc(NC(=O)C3C4C=CC(C4)C3C(=O)O)cc2)n1 (configuration not stated) | · | -0.4% | -3.6% | -0.5% | -3.5% | -2.4%
Cc1ccc(OCc2nc(-c3cccnc3)no2)cc1C | 14.9% | 11.2% | ? | ? | 13.9% | 17.4%
O=C(CN1C(=O)C2C3CC(C(Br)C3Br)C2C1=O)Nc1ccc(C(=O)O)cc1 (configuration not stated) | · | -1.1% | -5.2% | -2.9% | 1.3% | -4.1%
CCC(Sc1nc(-c2ccccc2)c(-c2ccccc2)[nH]1)C(=O)O (configuration not stated) | · | 0.4% | 8.1% | 0.6% | -5.6% | -1.5%
O=C(CSc1ncc(-c2ccc(F)cc2)[nH]1)Nc1cccc(O)c1 | · | -6.4% | -12.6% | 19µM* | 1.4% | 3.4%
COc1cc(NC(=O)c2cc(-c3ccc(Cl)c(Cl)c3)on2)cc(OC)c1OC | -0.5% | · | · | -0.4% | · | ·
Fc1ccc(-n2ncc3c(Nc4ccc(Oc5ccc(Cl)cc5)cc4)ncnc32)cc1 | · | · | · | 0.6% | · | ·
